# T1: NFKBIA 70-282 EF-hand_6 (domain begin residue: 70, domain end residue: 282), P25963
# T1 chain: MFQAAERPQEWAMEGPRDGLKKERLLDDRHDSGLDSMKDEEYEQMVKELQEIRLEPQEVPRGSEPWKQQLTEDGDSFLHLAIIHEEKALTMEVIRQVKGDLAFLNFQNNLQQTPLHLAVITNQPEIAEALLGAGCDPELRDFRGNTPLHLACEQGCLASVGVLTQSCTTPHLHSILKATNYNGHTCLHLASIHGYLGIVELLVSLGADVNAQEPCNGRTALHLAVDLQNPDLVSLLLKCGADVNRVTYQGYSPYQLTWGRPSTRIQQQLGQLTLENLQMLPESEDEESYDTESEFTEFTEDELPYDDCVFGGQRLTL
# T2: NR1H3 204-447 Hormone_recep (domain begin residue: 204, domain end residue: 447), Q13133
# T2 chain: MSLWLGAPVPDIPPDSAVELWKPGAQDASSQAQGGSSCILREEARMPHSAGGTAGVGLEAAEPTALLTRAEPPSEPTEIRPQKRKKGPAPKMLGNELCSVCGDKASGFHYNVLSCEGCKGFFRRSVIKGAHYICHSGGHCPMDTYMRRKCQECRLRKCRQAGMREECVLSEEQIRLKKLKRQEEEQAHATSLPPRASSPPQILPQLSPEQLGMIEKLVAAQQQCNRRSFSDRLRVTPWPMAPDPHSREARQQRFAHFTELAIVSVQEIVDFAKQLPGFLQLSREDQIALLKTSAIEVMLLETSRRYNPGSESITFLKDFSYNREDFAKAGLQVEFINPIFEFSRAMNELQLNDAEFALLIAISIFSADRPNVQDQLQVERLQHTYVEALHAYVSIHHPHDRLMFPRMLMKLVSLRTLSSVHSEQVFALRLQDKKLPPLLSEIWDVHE
# T3: NR1D2 386-579 Hormone_recep (domain begin residue: 386, domain end residue: 579), Q14995
# T3 chain: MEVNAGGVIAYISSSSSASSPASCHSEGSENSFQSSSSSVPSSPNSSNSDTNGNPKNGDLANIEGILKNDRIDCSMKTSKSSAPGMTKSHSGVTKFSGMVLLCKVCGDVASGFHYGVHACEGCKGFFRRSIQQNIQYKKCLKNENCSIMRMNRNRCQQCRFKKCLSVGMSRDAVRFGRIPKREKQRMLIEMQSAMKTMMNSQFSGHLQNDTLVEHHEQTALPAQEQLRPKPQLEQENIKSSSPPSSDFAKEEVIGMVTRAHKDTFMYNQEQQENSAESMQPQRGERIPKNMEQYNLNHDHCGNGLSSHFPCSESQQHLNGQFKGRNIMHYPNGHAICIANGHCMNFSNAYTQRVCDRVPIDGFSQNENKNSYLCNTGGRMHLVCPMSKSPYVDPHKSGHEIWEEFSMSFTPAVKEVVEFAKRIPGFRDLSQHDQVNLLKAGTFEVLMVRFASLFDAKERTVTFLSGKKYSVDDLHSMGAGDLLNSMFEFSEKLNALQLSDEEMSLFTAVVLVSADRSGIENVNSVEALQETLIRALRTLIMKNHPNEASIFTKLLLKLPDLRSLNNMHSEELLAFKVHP
# T4: MDM4 26-106 SWIB (domain begin residue: 26, domain end residue: 106), O15151
# T4 chain: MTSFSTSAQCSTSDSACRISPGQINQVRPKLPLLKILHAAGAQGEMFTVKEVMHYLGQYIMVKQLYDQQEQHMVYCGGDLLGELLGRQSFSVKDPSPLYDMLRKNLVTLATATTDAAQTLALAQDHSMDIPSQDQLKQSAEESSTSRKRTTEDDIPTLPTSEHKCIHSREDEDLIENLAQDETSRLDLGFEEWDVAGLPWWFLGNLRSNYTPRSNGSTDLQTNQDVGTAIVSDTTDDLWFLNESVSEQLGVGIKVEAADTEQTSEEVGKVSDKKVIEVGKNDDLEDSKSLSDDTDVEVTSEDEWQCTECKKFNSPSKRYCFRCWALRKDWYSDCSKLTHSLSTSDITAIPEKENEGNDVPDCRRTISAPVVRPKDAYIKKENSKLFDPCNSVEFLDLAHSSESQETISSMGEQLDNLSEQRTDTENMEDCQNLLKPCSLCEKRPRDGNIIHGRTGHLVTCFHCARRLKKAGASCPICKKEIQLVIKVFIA
# T5: SND1 650-910 TUDOR+SNase (domain begin residue: 650, domain end residue: 910), Q7KZF4
# T5 chain: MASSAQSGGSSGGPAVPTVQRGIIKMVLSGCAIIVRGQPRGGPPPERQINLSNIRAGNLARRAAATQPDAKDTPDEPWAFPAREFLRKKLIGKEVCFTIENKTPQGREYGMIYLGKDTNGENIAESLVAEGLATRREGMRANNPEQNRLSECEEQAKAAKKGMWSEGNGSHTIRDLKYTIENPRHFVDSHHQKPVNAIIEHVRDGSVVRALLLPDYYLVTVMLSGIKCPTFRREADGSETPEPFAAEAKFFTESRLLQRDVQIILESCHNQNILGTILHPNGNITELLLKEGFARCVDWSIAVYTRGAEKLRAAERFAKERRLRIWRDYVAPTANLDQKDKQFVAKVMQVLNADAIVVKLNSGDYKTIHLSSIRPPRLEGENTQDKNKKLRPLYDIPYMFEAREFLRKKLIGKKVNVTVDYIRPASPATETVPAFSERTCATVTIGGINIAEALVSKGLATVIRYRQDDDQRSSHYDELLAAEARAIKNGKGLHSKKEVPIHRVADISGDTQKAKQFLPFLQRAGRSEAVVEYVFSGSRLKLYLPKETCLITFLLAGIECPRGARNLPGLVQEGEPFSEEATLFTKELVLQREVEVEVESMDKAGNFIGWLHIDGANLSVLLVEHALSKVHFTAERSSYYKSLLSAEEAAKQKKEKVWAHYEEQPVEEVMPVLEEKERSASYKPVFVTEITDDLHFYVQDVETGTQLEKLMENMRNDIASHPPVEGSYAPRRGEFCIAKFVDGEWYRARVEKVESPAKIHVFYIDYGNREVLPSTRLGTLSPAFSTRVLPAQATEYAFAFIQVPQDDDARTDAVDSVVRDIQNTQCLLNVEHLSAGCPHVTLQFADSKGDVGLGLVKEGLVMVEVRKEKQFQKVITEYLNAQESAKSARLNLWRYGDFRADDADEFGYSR
# T6: NR1H2 203-460 Hormone_recep (domain begin residue: 203, domain end residue: 460), P55055
# T6 chain: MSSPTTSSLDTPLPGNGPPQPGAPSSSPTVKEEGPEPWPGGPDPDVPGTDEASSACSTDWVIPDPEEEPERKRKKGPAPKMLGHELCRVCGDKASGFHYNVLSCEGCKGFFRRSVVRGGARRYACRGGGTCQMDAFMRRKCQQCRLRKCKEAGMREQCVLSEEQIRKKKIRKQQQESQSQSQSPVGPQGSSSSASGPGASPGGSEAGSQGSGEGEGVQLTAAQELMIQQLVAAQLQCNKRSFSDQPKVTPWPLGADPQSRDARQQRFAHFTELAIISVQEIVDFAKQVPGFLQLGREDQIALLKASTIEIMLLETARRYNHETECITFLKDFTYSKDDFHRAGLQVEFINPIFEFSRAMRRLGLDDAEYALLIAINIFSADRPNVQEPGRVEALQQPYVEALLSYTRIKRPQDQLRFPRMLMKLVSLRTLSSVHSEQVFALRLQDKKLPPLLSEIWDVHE
# T7: MYL6 4-151 EF-hand_6 (domain begin residue: 4, domain end residue: 151), P60660
# T7 chain: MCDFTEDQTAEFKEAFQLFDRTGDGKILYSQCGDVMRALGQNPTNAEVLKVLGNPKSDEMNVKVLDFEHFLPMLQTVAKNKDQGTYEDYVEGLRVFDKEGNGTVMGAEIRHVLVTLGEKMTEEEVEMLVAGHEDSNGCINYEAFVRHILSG
# Tests used:
# Assay in all cases: phage ELISA signal ratio (GST-PRM binding over GST background); higher = stronger binding of peptide-phage to the PRM
# [1] = biological target: MSH6 89-203 PWWP (domain begin residue: 89, domain end residue: 203), P52701
# In short: (§1)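 Five rounds of selection were carried out against human peptide recognition domains fused to the C-terminus of glutathione S-transferase (GST) and expressed in 96-well plates. The M13 phage library presented randomized hexadecapeptides, cysteine-free and glycine-flanked, on the gene-8 major coat protein. For each value, the phage ELISA signal on the GST-domain fusion was divided by the signal on GST alone.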
# [2] = biological target: SETD1A 2-220 RRM_1 (domain begin residue: 2, domain end residue: 220), O15047
# In short: as §1
# [3] = biological target: T1, NFKBIA 70-282 EF-hand_6 (domain begin …
# In short: as §1
# [4] = biological target: T2, NR1H3 204-447 Hormone_recep (domain …
# In short: as §1
# [5] = biological target: MAD2L1 2-205 HORMA (domain begin residue: 2, domain end residue: 205), Q13257
# In short: as §1
# [6] = biological target: T3, NR1D2 386-579 Hormone_recep (domain …
# In short: as §1
# [7] = biological target: T4, MDM4 26-106 SWIB (domain begin residue: …
# In short: as §1
# [8] = biological target: T5, SND1 650-910 TUDOR+SNase (domain begin …
# In short: as §1
# [9] = biological target: T6, NR1H2 203-460 Hormone_recep (domain …
# In short: as §1
# [10] = biological target: T7, MYL6 4-151 EF-hand_6 (domain begin …
# In short: as §1
# Sequence of MAD2L1 2-205 HORMA (domain begin residue: 2, domain end residue: 205), Q13257 (Q13257 whole entry): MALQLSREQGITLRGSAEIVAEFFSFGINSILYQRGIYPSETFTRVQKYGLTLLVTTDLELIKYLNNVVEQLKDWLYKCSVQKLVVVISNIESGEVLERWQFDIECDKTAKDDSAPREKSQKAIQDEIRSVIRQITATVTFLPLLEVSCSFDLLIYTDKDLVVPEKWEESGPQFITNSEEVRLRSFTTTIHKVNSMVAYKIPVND
# Sequence of MSH6 89-203 PWWP (domain begin residue: 89, domain end residue: 203), P52701 (P52701 whole entry, the tested form may be a part): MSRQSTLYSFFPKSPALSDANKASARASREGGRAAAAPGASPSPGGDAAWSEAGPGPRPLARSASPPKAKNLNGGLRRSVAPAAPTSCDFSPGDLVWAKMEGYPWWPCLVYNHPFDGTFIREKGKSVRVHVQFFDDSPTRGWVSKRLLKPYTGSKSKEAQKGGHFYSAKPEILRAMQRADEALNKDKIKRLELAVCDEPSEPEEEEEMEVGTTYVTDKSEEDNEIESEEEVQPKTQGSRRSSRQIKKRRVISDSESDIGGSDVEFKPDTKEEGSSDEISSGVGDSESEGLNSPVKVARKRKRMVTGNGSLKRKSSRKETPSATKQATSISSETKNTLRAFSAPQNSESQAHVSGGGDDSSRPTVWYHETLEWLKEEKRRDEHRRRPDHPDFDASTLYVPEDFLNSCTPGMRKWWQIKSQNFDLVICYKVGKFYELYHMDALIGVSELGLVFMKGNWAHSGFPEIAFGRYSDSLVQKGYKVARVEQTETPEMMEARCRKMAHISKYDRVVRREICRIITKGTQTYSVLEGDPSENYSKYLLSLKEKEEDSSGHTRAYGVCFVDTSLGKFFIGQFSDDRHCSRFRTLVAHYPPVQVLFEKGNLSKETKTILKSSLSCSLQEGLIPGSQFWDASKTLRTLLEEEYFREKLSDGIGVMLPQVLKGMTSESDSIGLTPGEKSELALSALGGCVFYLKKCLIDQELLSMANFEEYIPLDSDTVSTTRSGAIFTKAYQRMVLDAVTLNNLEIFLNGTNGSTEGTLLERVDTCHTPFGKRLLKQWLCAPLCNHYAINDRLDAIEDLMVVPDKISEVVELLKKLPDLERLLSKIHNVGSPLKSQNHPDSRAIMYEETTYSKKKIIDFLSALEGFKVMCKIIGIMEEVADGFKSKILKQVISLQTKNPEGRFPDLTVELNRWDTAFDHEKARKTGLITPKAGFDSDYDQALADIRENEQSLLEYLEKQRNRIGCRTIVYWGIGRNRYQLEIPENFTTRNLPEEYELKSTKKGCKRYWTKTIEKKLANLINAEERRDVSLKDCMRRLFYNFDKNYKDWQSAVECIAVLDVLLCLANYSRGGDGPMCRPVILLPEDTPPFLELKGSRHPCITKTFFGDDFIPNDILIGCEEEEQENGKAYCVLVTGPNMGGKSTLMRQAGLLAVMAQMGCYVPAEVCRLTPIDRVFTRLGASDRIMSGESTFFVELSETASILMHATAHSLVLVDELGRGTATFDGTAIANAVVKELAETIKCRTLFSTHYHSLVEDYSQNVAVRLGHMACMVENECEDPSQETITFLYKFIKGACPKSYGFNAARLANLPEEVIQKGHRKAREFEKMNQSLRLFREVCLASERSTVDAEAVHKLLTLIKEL
# Sequence of SETD1A 2-220 RRM_1 (domain begin residue: 2, domain end residue: 220), O15047 (O15047 whole entry): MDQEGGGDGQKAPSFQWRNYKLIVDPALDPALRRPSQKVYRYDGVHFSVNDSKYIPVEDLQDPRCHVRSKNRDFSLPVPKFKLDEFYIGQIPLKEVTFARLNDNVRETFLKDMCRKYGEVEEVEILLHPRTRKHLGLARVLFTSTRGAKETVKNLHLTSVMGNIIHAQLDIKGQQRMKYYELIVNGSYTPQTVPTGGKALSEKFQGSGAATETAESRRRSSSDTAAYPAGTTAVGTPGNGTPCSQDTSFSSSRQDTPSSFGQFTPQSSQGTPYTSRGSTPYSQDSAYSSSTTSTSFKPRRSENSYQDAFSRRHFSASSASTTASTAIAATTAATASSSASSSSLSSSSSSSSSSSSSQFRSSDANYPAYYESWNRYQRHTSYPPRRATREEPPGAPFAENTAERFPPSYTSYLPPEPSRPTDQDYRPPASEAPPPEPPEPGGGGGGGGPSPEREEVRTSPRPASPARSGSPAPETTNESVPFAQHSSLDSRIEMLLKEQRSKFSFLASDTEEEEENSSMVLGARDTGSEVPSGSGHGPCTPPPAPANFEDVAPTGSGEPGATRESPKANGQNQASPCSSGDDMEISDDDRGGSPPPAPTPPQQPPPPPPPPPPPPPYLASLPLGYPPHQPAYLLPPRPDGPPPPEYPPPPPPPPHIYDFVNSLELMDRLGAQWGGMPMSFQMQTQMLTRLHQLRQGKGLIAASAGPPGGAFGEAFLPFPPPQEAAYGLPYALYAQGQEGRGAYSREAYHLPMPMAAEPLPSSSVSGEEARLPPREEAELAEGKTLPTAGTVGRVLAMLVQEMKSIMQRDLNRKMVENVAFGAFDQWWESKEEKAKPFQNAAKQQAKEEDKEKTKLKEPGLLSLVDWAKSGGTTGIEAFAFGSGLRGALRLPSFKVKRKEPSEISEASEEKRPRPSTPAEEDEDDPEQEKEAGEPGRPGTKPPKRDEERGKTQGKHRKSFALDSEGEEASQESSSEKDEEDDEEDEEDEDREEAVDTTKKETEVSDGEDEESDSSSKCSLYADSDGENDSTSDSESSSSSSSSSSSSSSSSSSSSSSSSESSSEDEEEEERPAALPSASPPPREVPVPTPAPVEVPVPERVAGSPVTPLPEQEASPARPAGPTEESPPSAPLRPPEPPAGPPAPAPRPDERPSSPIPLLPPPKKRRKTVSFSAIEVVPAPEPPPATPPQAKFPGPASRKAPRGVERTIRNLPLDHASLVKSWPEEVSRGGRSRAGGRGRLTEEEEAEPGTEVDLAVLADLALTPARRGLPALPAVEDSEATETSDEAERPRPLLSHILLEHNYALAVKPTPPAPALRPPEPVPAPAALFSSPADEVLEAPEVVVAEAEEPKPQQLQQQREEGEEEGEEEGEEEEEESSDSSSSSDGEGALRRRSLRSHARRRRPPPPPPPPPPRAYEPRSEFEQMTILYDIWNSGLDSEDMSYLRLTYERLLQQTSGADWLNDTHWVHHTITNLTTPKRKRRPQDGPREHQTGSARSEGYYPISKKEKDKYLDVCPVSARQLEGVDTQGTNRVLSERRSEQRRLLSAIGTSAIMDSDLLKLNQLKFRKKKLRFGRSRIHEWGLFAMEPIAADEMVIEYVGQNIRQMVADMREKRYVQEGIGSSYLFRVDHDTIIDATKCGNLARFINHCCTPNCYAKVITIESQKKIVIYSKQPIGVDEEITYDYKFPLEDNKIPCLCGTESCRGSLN
binder,measurement,setting,value
TSYDPWVMEGMTQVVA,phage ELISA signal ratio,[1],6.43
same,phage ELISA signal ratio,[2],7.68
EWFTDHNGADVWLELP,phage ELISA signal ratio,[3],4.99
GEDPPPYSPLTSPDSG,phage ELISA signal ratio,[3],4.18
EYYPEWDFLWRHMQEP,phage ELISA signal ratio,[4],8.56
PQTGHWIKFPKPWLEN,phage ELISA signal ratio,[5],15.5
VDPDWWDWMMSQLDTN,phage ELISA signal ratio,[4],6.41
PMWDSVWDHLLTEPPE,phage ELISA signal ratio,[1],5.84
YSIWMMEPPKVAPKAE,phage ELISA signal ratio,[5],15
VWYRFEPAPMPKPHGQ,phage ELISA signal ratio,[5],20.4
PHGITDVWAQWFVEML,phage ELISA signal ratio,[6],5.27
TFSESWATLTSTSEWM,phage ELISA signal ratio,[7],20.4
WFGMEPEEQSMEWQKW,phage ELISA signal ratio,[3],6.64
FTAQDVLSHMSLWEFT,phage ELISA signal ratio,[7],21.7
MPLFMDLWQDMMPTNY,phage ELISA signal ratio,[7],17.9
DFAWWWSQMLEAEVNF,phage ELISA signal ratio,[7],12.3
VEHEFLWHWGQIDFMM,phage ELISA signal ratio,[7],16
QHSAMSAVWHFGPMWY,phage ELISA signal ratio,[5],15
IEFMDYWDSLDWMQKV,phage ELISA signal ratio,[7],14.7
MWWYDGEMEKMIMETL,phage ELISA signal ratio,[1],4.31
same,phage ELISA signal ratio,[8],7.5
DHWWVWGWEAEEYIMP,phage ELISA signal ratio,[9],13.9
YDFSQYWDAIPEQFIV,phage ELISA signal ratio,[7],18.1
YFYTQVNGIWYKWVLS,phage ELISA signal ratio,[10],4.86
YMVEEHYYDLMQMLGS,phage ELISA signal ratio,[3],11
AFWTHWQKLIPPEFQA,phage ELISA signal ratio,[7],26.1
DSNIWLTRGPVHNTQQ,phage ELISA signal ratio,[5],14.1
DFMDFWEDATMGLVGT,phage ELISA signal ratio,[7],21.7
KMELSFWEFWQVLQHE,phage ELISA signal ratio,[7],18
MVEQQVFWYLWMELMN,phage ELISA signal ratio,[7],19.4

# Reference: the supplement of paper PMC7724964
